Reference: PubChem BioAssay AID1159580 (chemical genetic matrix, 2015)
Hit rate of the full screen: of about 5,500 compounds, about 2,000 (36%) were called active. Inconclusive results (about 18%) are left out. No stated cut-off is given here; in the data, active means normalized growth mostly below about 0.91 (no sharp cut-off); inconclusive means no clear call, values can overlap the other calls; inactive means mostly above about 0.92. The list shows a part of the results.

Assay: chemical genetic growth profiling, strain panel (AID 1159580);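 further: tested at 20 µM; growth read once vehicle control cultures reached saturation at 30 °C; 1 = growth at the plate median or of vehicle wells; lower values mean less growth of the strain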
Conditions: growth OD

Measured: normalized growth

c1ccc(OCCOc2ccccn2)nc1
inactive: S. cerevisiae deletion strains, locus YAL013W, strain DEP1, active compounds read low 1.03 | S. cerevisiae deletion strains, locus YBR229C, strain ROT2, active compounds read low 0.999 | S. cerevisiae deletion strains, locus YCL061C, strain MRC1, active compounds read low 0.992 | S. cerevisiae deletion strains, locus YDL101C, strain DUN1, active compounds read low 1.01 | S. cerevisiae deletion strains, locus YDL134C, strain PPH21, active compounds read low 0.994 | S. cerevisiae deletion strains, locus YDR150W, strain NUM1, active compounds read low 0.972 | S. cerevisiae deletion strains, locus YEL061C, strain CIN8, active compounds read low 1 | S. cerevisiae deletion strains, locus YGR078C, strain PAC10, active compounds read low 1 | S. cerevisiae deletion strains, locus YHR030C, strain SLT2, active compounds read low 1.06 | S. cerevisiae deletion strains, locus YHR087W, strain rtc3, active compounds read low 0.992 | S. cerevisiae deletion strains, locus YJR043C, strain POL32, active compounds read low 0.995 | S. cerevisiae deletion strains, locus YJR075W, strain HOC1, active compounds read low 1 | S. cerevisiae deletion strains, locus YKL190W, strain CNB1, active compounds read low 0.998 | S. cerevisiae deletion strains, locus YLR039C, strain RIC1, active compounds read low 0.999 | S. cerevisiae deletion strains, locus YLR058C, strain SHM2 (second series), active compounds read low 0.996 | S. cerevisiae deletion strains, locus YLR085C, strain ARP6, active compounds read low 1 | S. cerevisiae deletion strains, locus YLR262C, strain YPT6, active compounds read low 1.05 | S. cerevisiae deletion strains, locus YML094W, strain GIM5, active compounds read low 1.01 | S. cerevisiae deletion strains, locus YMR219W, strain ESC1, active compounds read low 1.01 | S. cerevisiae deletion strains, locus YMR263W, strain SAP30, active compounds read low 0.985 | S. cerevisiae deletion strains, locus YMR307W, strain GAS1, active compounds read low 0.959 | S. cerevisiae deletion strains, locus YNL128W, strain TEP1, active compounds read low 1 | S. cerevisiae deletion strains, locus YNL153C, strain GIM3, active compounds read low 0.997 | S. cerevisiae deletion strains, locus YNL298W, strain CLA4 (second series), active compounds read low 0.978 | S. cerevisiae deletion strains, locus YNL322C, strain KRE1, active compounds read low 1.01 | S. cerevisiae deletion strains, locus YNR030W, strain Alg12, active compounds read low 1 | S. cerevisiae deletion strains, locus YPL055C, strain LGE1, active compounds read low 0.982 | S. cerevisiae deletion strains, locus YPL241C, strain CIN2, active compounds read low 0.988 | S. cerevisiae deletion strains, locus YPR135W, strain CTF4, active compounds read low 1.13 | S. cerevisiae strains, strain wild type, active compounds read low 1
